Source: PubChem BioAssay (NMMLSC)
Shown are actives, neighbours in structure and some others; about 0.37% of the full set was active somewhere.
Rab2 wt GTP: changes GTP binding to wildtype dog Rab2A, up or down; P61105; GST-Rab2 wt beads, Bodipy-GTP binding, flow cytometry; GTP binding activity, % at 10 µM; 190,000 tested, 0.19% active; AID 760;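 active = GTP binding activity at least 20 points away from 100%, either lowered or raised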;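 note: 0% = beads with excess unlabeled GTP and 100% = no-compound control corrected for plate trend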
Rac1 wt modul: modulators of human Rac1 wildtype GTP binding; P63000; GST-Rac1 beads, fluorescent GTP binding, flow cytometry; actives lie on both sides; 0 = cold GTP competed, 100 = untreated; AID 757; GTP binding activity (% of control), % at 10 µM; 190,000 tested, 0.27% active;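 active = GTP binding activity at least 20 points away from the 100% control level, either lower or higher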
Rab7 wt GTP bind: modulators of GTP binding to dog Rab7 wildtype GTPase. GST-Rab7 beads, fluorescent GTP binding, flow cytometry; actives lie on both sides; untreated = 100%, excess cold GTP = 0%. GTP binding activity (percent of control), % at 10 µM. 190,000 tested, 0.055% active. AID 758;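 active = fluorescent GTP binding to Rab7 beads changed by at least 20 points from the 100% baseline, either direction, mostly lower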;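 note: median green fluorescence of bound Bodipy-FL-GTP per Rab7 bead population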
HRas wt GTP bind: human HRas wildtype GTP binding, change in either direction; P01112; GTP binding activity, % at 10 µM; GST-Ras wt beads, Bodipy-FL-GTP binding, flow cytometry; actives lie on both sides; 190,000 tested, 0.14% active; AID 759;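 active = GTP binding activity at least 20% away from the 100% baseline, either lowered as inhibitor or raised as activator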;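 note: 0% = unlabeled GTP competition control and 100% = no-compound control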
Target sequence (P01112 whole entry, looked up): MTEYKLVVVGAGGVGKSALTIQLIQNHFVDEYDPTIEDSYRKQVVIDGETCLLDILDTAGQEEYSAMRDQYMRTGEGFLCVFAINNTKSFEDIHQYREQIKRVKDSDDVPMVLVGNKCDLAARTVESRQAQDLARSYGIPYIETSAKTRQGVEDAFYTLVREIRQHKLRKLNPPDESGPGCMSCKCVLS
Cdc42 wt GTP: human Cdc42 wildtype GTP binding change, either direction; 190,000 tested, 0.2% active; P60953; percent activity (GTP binding), % at 10 µM; GST-Cdc42 beads, Bodipy-GTP binding, flow cytometry; actives lie on both sides; AID 761;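 active = percent activity GTP binding at least 20 points away from the 100% baseline, either down as inhibitor or up as activator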;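 note: median bead fluorescence of bound Bodipy-FL-GTP at 100 nM; 0% = excess unlabeled GTP control and 100% = no compound control; below 100% means less GTP binding so inhibitor and above means activator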
Target sequence (P60953 whole entry, looked up): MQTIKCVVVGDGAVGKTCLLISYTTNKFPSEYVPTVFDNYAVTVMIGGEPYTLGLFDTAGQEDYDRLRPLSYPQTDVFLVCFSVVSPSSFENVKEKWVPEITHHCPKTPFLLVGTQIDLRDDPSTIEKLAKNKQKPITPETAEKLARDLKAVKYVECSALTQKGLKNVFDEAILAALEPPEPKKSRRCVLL
Rac1 mut GTP: modulators of GTP binding to human Rac1 activated mutant; P63000; GST-Rac1 activated beads, fluorescent GTP binding, flow cytometry; actives lie on both sides; 100% means binding = to untreated wells; percent activity (GTP binding), % at 10 µM; 190,000 tested, 0.11% active; AID 764;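 active = GTP binding at least 20 percentage points away from the 100% baseline, in either direction, so actives lie on both sides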
* marks the source's active call; other numbers are inactive results; [ ] = dose if it differs, or a comment.

SMILES	Rab2 wt GTP	Rac1 wt modul	Rab7 wt GTP bind	HRas wt GTP bind	Cdc42 wt GTP	Rac1 mut GTP
Cc1ccc(COc2ccsc2C(=O)O)cc1	117	118	98	114	120*[activator]	115
Cc1nc2ccc(Cl)cc2c(-c2ccccc2Cl)c1CC(=O)O	86	87	92	90	82	88
O=C(Cn1cnc2c(nnn2Cc2ccccc2)c1=O)NCC1CCCO1 (stereo unspecified)	102	110	101	104	104	99
O=S(=O)(Nc1ncn[nH]1)c1ccc2ccccc2c1	110	126*[activator]	112	113	121*[activator]	113
CN=C1NN=C(c2cc(C)n(-c3ccc(Cl)cc3)c2C)CS1	95	97	92	95	94	94
Cc1cc(C)n2nc(SCC(=O)Nc3ccccc3)nc2n1	97	99	96	96	97	96
COc1ccc(OCc2nc(C#N)c(NCCCn3ccnc3)o2)cc1	98	102	99	97	96	96
Cc1sc2ncnc(N/N=C/c3ccc(O)cc3)c2c1C	77*	82	88	80	93	93
Cc1ccc(C)c(CSc2ncccc2C(=O)O)c1	114	144*[activator]	114	113	132*[activator]	126*[activator]
CCCc1nn(C)c(C(=O)Nc2ccc3ccccc3c2)c1Cl	92	99	96	97	97	98
CS(=O)(=O)N1CCN(C(=O)C2c3ccccc3Oc3ccccc32)CC1	112	121*[activator]	103	111	116	102
N/C(=N\OC(=O)Oc1ccccc1)c1cccc([N+](=O)[O-])c1	97	104	99	99	105	97
Cc1cccc(Nc2nc(NCc3ccco3)c3ccccc3n2)c1	72*	88	79*	85	84	85
COc1cccc(/C=N/NC(=O)C(C)Sc2ccccc2)c1 (stereo unspecified)	94	97	99	97	94	94
O=C(O)c1cn(CCOc2ccccc2Cl)c2ccccc12	119	121*[activator]	113	113	117	115
COc1cc(C)c2c(c1C=O)Oc1c(c(C)c(O)c3c1C(O)OC3=O)OC2=O (stereo unspecified)	80	80	84	81	78*	76*
O=C1Nc2ccc(Br)cc2C12NNc1ccccc1O2 (stereo unspecified)	83	84	96	82	79*	89
Cc1cccc(/C=N/N(CCO)C2=NS(=O)(=O)c3ccccc32)c1	81	68*	92	80	82	84
CNc1ncc(C(=O)c2ccc(Br)cc2)s1	99	121*[activator]	100	101	106	106
Cc1cc2ncn(CCC(=O)NC(C)(C)C)c2cc1C	103	77*	100	87	97	88
C/C(=C1/SC(=S)N(CCC(=O)O)C1=O)c1ccc(O)cc1	85	92	86	88	85	77*
CCOC(=O)c1cc(C(=O)OCC)c(=O)[nH]c1C	100	111	97	97	107	100
Cc1cc(C)n2nc(C(=O)N3CCCC(CNS(=O)(=O)c4cccs4)C3)cc2n1 (stereo unspecified)	33*	28*	22*	35*	34*	31*
COc1cc2c(cc1OC)-c1cc(NC3CCCCCCC3)nc(=O)n1CC2	80	89	91	77*	77*	88
Cc1ccccc1CSc1nc(-c2ccccc2)cc(=O)[nH]1	96	102	100	98	98	94
SMILES	Rab2 wt GTP	Rac1 wt modul	Rab7 wt GTP bind	HRas wt GTP bind	Cdc42 wt GTP	Rac1 mut GTP
Cc1ccc(NC(=S)Nc2ccc3nc(-c4ccccn4)c(-c4ccccn4)nc3c2)cc1C	100	125*[activator]	105	103	101	104
COc1cc(/C=N/NC(=O)C(Cc2c[nH]c3ccccc23)NC(=O)OCC(C)C)cc([N+](=O)[O-])c1O (stereo unspecified)	87	88	91	88	89	88
O=[N+]([O-])c1cc2oc3c(c2c(C=NCc2ccccc2)c1O)CCCC3	76*	73*	78*	79*	74*	74*
Cc1cccc(NC(=O)CN2C(=O)N/C(=C/c3ccc(-c4cccc(C(=O)O)c4C)o3)C2=O)c1	92	97	93	91	93	92
O=C(O)C1CCCN1C(=O)OCc1ccccc1 (stereo unspecified)	122*[activator]	139*[activator]	120*[activator]	121*[activator]	128*[activator]	121*[activator]
CCn1cc(C=C2C(=O)c3ccccc3C2=O)c2ccccc21	81	74*	83	77*	78*	81
COc1ccc(CNc2nc3c(c(=O)n(Cc4ccc(Br)cc4)c(=O)n3C)n2C)cc1	87	80	92	90	83	79*
O=C(O)c1cc([N+](=O)[O-])ccc1NCc1ccccc1	153*[activator]	204*[activator]	137*[activator]	150*[activator]	172*[activator]	146*[activator]
CC(=O)OC[C@H]1O[C@@H](O/N=C/C[C@@H]2C=C[C@H](OC(C)=O)[C@@H](COC(C)=O)O2)[C@H](OC(C)=O)[C@@H](OC(C)=O)[C@@H]1OC(C)=O	96	100	96	98	100	98
COc1ccc(NC(=O)COC(=O)c2ccc(OCc3c(C)noc3C)cc2)cc1OC	100	103	101	101	102	98
O=C(O)c1ccccc1OCCOc1ccccc1	130*[activator]	157*[activator]	123*[activator]	123*[activator]	138*[activator]	132*[activator]
CC(=O)Nc1ccc(-c2ccc3nnc(C)n3n2)cc1	93	90	95	92	92	92
O=C(NCc1cccs1)c1cccn2c(=O)c3sccc3nc12	63*	55*	92	66*	63*	77*
Cc1ccccc1Sc1c(C#N)c(-c2ccccc2)nn1C	102	103	101	101	99	97
C(#Cc1ccccc1)C[N+]1(CC#Cc2ccccc2)CCCC1	102	103	104	103	103	98
CCOc1cc(/C=C(/C#N)c2nc3ccccc3[nH]2)ccc1OCc1ccc(C(=O)O)o1	74*	85	92	76*	77*	86
